From PubChem BioAssay
TDP1 cell CPT = qHTS for Inhibitors of human tyrosyl-DNA phosphodiesterase 1 (TDP1): qHTS in cells in presence of CPT; chicken DT40 Tdp1-/-;hTDP1 cells + 20 nM CPT, ATP luminescence, 48 h; Potency, µM (series often up to 46.2 µM), actives largely listed as inhibitors; hit rate 12% among 420,000; AID 686979, 2013; note: nearly all actives have a fitted effect of over 55% in size
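Cell growth measured by CellTiter-Glo luminescence after a minimum 48 h, 37 C compound exposure with 20 nM CPT in Tdp1-knockout DT40 cells stably expressing hTDP1, seeded 400/well; qHTS titration format.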
DT40 TDP1 no CPT = qHTS for Inhibitors of human tyrosyl-DNA phosphodiesterase 1 (TDP1): qHTS in cells in absence of CPT; Potency, µM (top dose mostly 46.2 µM), usual class: inhibitors; hit rate 15% among 420,000; DT40 Tdp1-/- hTDP1 cells, no CPT, ATP luminescence, 48 h; AID 686978, 2013; note: nearly all actives have a fitted effect of over 55% in size
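Camptothecin absent (DMSO only). Human TDP1-complemented DT40 knockout cells, 400 cells/well, 37 °C for minimum 48 hr; ATP measured via CellTiter-Glo, 30 min dark incubation, luminescence.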
HepG2 viability = qHTS for Inhibitors of TGF-b: Cytotox Counterscreen; AID 588856, 2011; HepG2 CAGA-GFP viability, ATP luminescence, 18 h; hit rate 0.76% among 410,000; Potency, µM (highest dose often 46.1 µM), most hits filed as cytotoxic
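HepG2 CAGA-GFP cells (1000/well, DMEM with 1% FBS) received compound, then TGF-beta at 500 pg/mL final, and were incubated 18 hours at 37 degrees C. Viability was read by CellTiter-Glo luminescence. Media-only wells were set as complete cell-killing and DMSO as no toxicity.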
HT1080NT lethal = qHTS for induction of synthetic lethality in tumor cells producing 2HG: qHTS for the HT-1080-NT fibrosarcoma cell line; AID 686970, 2013; HT-1080-NT fibrosarcoma viability, CellTiter-Glo ATP luminescence, 48 h; hit rate 1.6% among 360,000; Potency, µM (doses to about 46.1 µM), actives largely listed as cytotoxic;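 note: NT is the 2HG producing partner of a matched IDH1 knockdown line; nearly all actives have a fitted effect of over 55% in size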
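Read-out is CellTiter-Glo luminescence after 10 minutes at room temperature, following 48 hours' compound treatment of HT-1080-NT cells (750 cells/well, RPMI, 5% FBS, 37 degrees C).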
HT1080 IDH1KD tx = qHTS for induction of synthetic lethality in tumor cells producing 2HG: qHTS for the HT-1080-IDH1KD cell line; HT-1080 IDH1 knockdown viability, ATP luminescence, 48 h; Potency, µM (top dose mostly 46.1 µM), actives largely listed as cytotoxic; hit rate 2% among 360,000
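Knockdown cells (IDH1KD HT-1080) received compounds 2 h after plating at 750 cells/well and were kept 48 h at 37 °C in 5% FBS RPMI. A CellTiter-Glo luminescence read gave % activity for curve fitting.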
TGFb inhibitor = qHTS for Inhibitors of TGF-b | HepG2 CAGA-GFP TGF-b/SMAD3 reporter, GFP fluorescence, 18 h; TGF-beta stimulated, 500 pg/mL final | Potency, µM (top dose mostly 46.1 µM), most hits filed as inhibitors | hit rate 1.2% among 410,000; note: nearly all actives have a fitted effect of over 65% in size
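GFP signal (ex488/em500-530) from TGF-beta-stimulated HEPG2 CAGA-GFP cells, 500 pg/mL final, 18 h at 37 degrees C in DMEM plus 1% FBS, normalized to unstimulated and DMSO-stimulated controls.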
Hits are given with their value; – = inactive; ? = inconclusive; · = no result given; [ ] = another dose, or the depositor's remark. In the library only some 17% were active in any assay of this set; here they are far more common. Calls come from the whole dose curve; as a rule, active = well fitted curve in the direction sought with a large enough effect; inconclusive = small, poorly fitted or top-dose-only effect, or another doubt; inactive = no such curve, though single readings can be large; an effect the other way counts as inactive or inconclusive.

SMILES	TDP1 cell CPT	DT40 TDP1 no CPT	HepG2 viability	HT1080NT lethal	HT1080 IDH1KD tx	TGFb inhibitor
c1ccc(-c2nc3c4ccccc4ccn3c2CN2CCCCC2)cc1	?	21µM	–	–	–	–
CCOc1ccc(CCN2C(=S)N([C@@H](Cc3ccc(O)cc3)CN3CCCC3CN3C(=S)NC[C@@H]3Cc3ccc(O)cc3)C[C@@H]2CC(C)C)cc1 (stereo partly drawn)	?	?	–	–	–	?
Cc1ccc(/C=C/C(=O)O)cc1S(=O)(=O)N1CCCCC1	–	–	–	–	–	–
COc1ccc(/C=C2\Oc3cc(OCC(=O)N4CCC[C@H]4CO)ccc3C2=O)c(OC)c1	23µM	?	–	–	–	–
O=Cc1ccc(-n2nncc2-c2ccc([N+](=O)[O-])cc2)cc1	–	?	–	–	–	–
COc1ccccc1N(CC(=O)Nc1cc(S(=O)(=O)N(C)C)ccc1C)S(=O)(=O)c1cccs1	?	?	–	–	–	–
Cc1ccccc1NS(=O)(=O)c1ccc2[nH]c3c(c2c1)CCCCC3	·	·	–	·	·	?
COc1ccc2c(c1)c(C(=O)OCCN(C)C)c(C)n2C	–	?	–	–	–	–
O=C(Cc1cccs1)NCCS(=O)(=O)N1CCN(c2ccccc2)CC1	–	?	–	–	–	–
CC(=O)c1ccc(NC(=O)CCSc2nc(-c3ccco3)cc(C(F)(F)F)n2)cc1	?	?	–	·	·	–
Cn1c(=O)c(-c2ccccc2)nc2cnc(Nc3ccccc3)nc21	–	–	·	·	·	·
CCOC(=O)N1CCN(C(=O)c2cc3c(=O)n(C)c4ccccc4c3n2C)CC1	21µM	16µM	–	–	–	–
COc1ccc(C(=O)Cc2ccc(OC)c(OC)c2)cc1	–	–	–	–	–	–
O=S(=O)(Nc1cccc(Cl)c1)c1ccc2[nH]c3c(c2c1)CCCCCC3	16µM	?	20µM	·	·	11µM
CN(Cc1ccccc1)c1nc2c(S(=O)(=O)c3cccc(Cl)c3)nnn2c2ccsc12	?	?	–	·	·	–
CN1CCC(C(=O)N2CCCC(C(=O)c3ccc4c5c(cccc35)CC4)C2)CC1 (stereo not drawn)	?	18µM	–	–	–	–
Cc1ccc(NC(=O)c2cnc(SCC(=O)c3ccccc3)n(C)c2=O)cc1	–	16µM	–	–	–	–
O=c1cc(O)c2sc(Nc3ccc(Cl)c(F)c3)nc2[nH]1	5.2µM	4.6µM	–	–	–	–
Cc1ccc(S(=O)(=O)Nc2nc3ccccc3nc2NCc2ccco2)cc1	?	?	–	?	10µM	–
O=C(/C=C/c1ccc(Cl)cc1)N1CCN(c2c(Cl)cccc2[N+](=O)[O-])CC1	?	15µM	–	–	–	?
Cc1cccc(C)c1NC(=O)C1C(c2ccc3c(c2)OCO3)=Nc2ccccc2N1C(=O)c1ccccn1 (stereo not drawn)	?	21µM	·	–	–	·
CCN(C(=O)COC(=O)/C=C/c1ccc(OC(F)F)c(OC)c1)C1CCS(=O)(=O)C1 (stereo not drawn)	–	–	–	–	–	?
COc1ccc(S(=O)(=O)N2CCOC2CNC(=O)C(=O)NCCc2c[nH]c3ccccc23)cc1 (stereo not drawn)	16µM	?	–	–	–	–
O=C(Nc1ccc(C(=O)NC2CCCCC2)cc1)c1cncc(Br)c1	–	–	–	–	–	–
CCOC(=O)N1CCN(C(=O)C2CCCN(Cc3nc(-c4ccc(Cl)cc4)oc3C)C2)CC1 (stereo not drawn)	9.2µM	5.8µM	–	?	–	?
SMILES	TDP1 cell CPT	DT40 TDP1 no CPT	HepG2 viability	HT1080NT lethal	HT1080 IDH1KD tx	TGFb inhibitor
Cc1ccc(F)c(NC(=O)/C(C#N)=C(\O)c2ccc(C(C)(C)C)cc2)c1	–	?	13µM	–	?	13µM
CCCc1nn2c(=O)cc(COC(=O)c3ccc(NC(=O)c4cccs4)cc3)nc2s1	?	21µM	–	·	·	11µM
Nc1ncnc2nc(SCC(=O)Nc3cccc(C(F)(F)F)c3)[nH]c12	–	–	–	–	–	?
C/C(=N\NC(=O)c1ccncc1)c1cccnc1	–	–	–	–	–	–
Nc1cccc(/C=C/c2ccnc3ccccc23)c1	?	?	–	·	·	–
Cc1cc(C(=O)N/N=C/c2ccc([N+](=O)[O-])cc2)c2ccccc2n1	2.9µM	3.3µM	–	18µM	4.6µM	–
Cc1ccc(Oc2ccccc2)c(NC=O)c1	?	?	–	–	–	–
CO[C@H]1[C@H](NC(=O)c2ccco2)c2ccccc2C12CCN(Cc1cccn1-c1ccccn1)CC2	–[9.04 µM]	–	·	·	·	·
